The target in assay [1] is T1, Methionyl-tRNA synthetase, putative (Leishmania donovani (strain BPK282A1)) (UniProt E9BF75).
T1 sequence (whole entry): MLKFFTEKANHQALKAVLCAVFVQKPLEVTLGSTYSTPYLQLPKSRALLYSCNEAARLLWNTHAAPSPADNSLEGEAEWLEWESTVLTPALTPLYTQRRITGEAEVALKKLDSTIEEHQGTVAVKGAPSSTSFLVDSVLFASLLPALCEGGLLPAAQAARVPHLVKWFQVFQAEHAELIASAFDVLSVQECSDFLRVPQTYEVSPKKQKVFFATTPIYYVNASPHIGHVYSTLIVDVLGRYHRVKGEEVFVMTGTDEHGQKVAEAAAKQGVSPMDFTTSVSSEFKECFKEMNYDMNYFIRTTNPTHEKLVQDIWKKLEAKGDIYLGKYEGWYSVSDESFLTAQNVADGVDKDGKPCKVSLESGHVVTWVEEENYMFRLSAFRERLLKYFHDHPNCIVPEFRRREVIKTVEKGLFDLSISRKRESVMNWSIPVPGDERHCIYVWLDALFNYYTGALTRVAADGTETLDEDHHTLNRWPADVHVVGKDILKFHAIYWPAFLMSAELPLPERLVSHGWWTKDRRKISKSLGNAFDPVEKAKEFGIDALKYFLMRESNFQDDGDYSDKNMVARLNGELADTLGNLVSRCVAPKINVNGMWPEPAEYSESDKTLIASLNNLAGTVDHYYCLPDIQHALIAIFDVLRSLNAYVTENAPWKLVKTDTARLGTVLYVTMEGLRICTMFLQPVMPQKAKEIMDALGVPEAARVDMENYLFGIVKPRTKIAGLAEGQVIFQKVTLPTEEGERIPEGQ
Nature of the assay: Leishmania donovani Methionine tRNA synthetase (LdMetRS):v7. Dose response assay. The class given is functional. Further details: conc 80 nM, time 150 minutes.

Assay [2] addresses Protein translocase subunit SecA (Escherichia coli (strain K12)) (UniProt P10408). In words: Assay to Identify E. coli SecA ATPase Inhibitors. More on the design: scale not given: direction of the effect not stated beside the values. In kind it is functional. As to conditions: 30 µM.
Assay [3] addresses T2, Ubiquitin-activating enzyme e1, putative (Leishmania donovani (strain BPK282A1)) (UniProt E9BSI1).
T2 sequence (whole entry): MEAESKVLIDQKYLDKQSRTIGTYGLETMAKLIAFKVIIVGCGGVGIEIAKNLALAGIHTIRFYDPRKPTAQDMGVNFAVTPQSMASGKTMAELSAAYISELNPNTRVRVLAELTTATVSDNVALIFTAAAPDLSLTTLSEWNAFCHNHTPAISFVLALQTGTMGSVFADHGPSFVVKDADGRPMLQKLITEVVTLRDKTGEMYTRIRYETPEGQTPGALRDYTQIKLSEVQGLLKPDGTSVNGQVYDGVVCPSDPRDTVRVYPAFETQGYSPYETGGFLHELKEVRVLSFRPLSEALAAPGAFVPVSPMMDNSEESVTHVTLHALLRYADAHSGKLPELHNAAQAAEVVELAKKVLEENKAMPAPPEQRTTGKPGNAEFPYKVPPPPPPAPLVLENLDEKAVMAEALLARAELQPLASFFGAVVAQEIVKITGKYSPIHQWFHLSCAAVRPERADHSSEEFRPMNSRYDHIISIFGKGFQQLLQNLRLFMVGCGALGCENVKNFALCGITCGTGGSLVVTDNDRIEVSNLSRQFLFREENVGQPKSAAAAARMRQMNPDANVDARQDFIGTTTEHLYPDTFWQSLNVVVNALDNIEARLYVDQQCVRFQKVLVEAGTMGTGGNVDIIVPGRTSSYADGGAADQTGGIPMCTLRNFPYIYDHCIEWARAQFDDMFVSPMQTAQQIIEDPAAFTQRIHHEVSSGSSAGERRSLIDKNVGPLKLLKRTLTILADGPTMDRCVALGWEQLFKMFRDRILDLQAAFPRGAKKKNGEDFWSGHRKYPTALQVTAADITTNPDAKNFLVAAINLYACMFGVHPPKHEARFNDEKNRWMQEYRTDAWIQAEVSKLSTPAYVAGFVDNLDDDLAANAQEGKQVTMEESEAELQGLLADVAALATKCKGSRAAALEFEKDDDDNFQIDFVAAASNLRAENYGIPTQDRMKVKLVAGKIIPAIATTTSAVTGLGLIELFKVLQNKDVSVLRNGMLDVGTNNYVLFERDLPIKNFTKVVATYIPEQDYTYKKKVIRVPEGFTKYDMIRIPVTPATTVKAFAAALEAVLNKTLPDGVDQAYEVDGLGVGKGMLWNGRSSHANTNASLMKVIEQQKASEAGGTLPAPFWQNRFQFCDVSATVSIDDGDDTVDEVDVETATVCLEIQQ
Nature of the assay: Leishmania donovani Ubiquitin Activating Enzyme (LdE1). Further details: scale not given: direction of the effect not stated beside the values. In kind it is functional. As to conditions: 30 µM.

The target in assay [4] is AMP-activated protein kinase, AMPK (Homo sapiens) (UniProt P54646+O43741+P54619+Q9UGJ0+Q9Y478+Q13131+Q9UGI9). Nature of the assay: AMP-dependent Kinase enzyme assay. An in vitro enzyme assay that detects ADP turnover that is directly proportional to AMPK activity. This uses naive AMPK that is activated during the assay with MK-8722. The class given is functional. Further details: scale not given: direction of the effect not stated beside the values. As to conditions: 30 µM.

Assay [5] has as its target Sialic acid-binding Ig-like lectin 9 (Homo sapiens) (UniProt Q9Y336). Nature of the assay: Hs-Siglec9 ALPHAscreen SOP 20170721. More on the design: scale not given: direction of the effect not stated beside the values. As to conditions: 10 µM. (In general: In Alpha technology, singlet oxygen from a donor bead excites a nearby acceptor bead.)
The subject of a further assay is Trypanosoma cruzi. In words: Trypanosoma cruzi phosphomannomutase and mannose-1-phosphate guanylyltransferase assay. Further details: scale not given: direction of the effect not stated beside the values. As to conditions: 10 µM. The class given is functional.
In assay [6] the target is T3, Arginase-2, mitochondrial (Homo sapiens) (UniProt P78540).
T3 sequence (whole entry): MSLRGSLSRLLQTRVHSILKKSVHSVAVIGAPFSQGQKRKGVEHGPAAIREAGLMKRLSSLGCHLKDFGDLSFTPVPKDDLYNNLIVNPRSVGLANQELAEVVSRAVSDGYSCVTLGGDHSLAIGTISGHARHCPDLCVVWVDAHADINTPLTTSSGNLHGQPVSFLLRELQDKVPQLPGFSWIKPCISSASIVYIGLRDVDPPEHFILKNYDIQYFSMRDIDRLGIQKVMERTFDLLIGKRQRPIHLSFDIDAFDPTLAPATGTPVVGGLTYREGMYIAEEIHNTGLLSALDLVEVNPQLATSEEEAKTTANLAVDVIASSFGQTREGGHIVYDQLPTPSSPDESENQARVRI
In words: in vitro enzyme assay to detect the production of urea directly proportional to the activity of Arginase II. In kind it is functional. More on the design: scale not given: in the data most compounds retested in dose-response had high values. As to conditions: 33.3 µM.

The target in assay [7] is T4, Proteasome subunit beta (Trypanosoma cruzi) (UniProt O96673).
T4 sequence (whole entry): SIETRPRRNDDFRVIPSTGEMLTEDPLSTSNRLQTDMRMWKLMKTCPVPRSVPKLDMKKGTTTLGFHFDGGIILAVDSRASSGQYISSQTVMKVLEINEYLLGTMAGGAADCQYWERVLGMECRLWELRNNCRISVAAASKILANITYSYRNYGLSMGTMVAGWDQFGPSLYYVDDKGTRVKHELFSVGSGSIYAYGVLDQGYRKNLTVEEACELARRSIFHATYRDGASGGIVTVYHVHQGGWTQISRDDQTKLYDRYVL
In words: Trypanosoma cruzi proteasome chymotrypsin-like activity (TcProtChymo) assay. In kind it is functional. Further details: scale not given: in the data most compounds retested in dose-response had high values. As to conditions: 9.37 µM.

The next assay is filed under the species Homo sapiens. Nature of the assay: To identify inhibition of the IFN signalling (Jak-Stat) pathway via expression of an eGFP reporter gene under the control of an IFN-stimulated response element (ISRE) containing MxA promoter. The class given is functional. More on the design: scale not given: direction of the effect not stated beside the values. As to conditions: 30 µM. Background: Reporter assays use an easily measured gene product as a stand-in for the process of interest.

In assay [8] the target is T5, Tyrosyl-tRNA synthetase, putative (Trypanosoma cruzi (strain CL Brener)) (UniProt Q4DSP6).
T5 sequence (whole entry): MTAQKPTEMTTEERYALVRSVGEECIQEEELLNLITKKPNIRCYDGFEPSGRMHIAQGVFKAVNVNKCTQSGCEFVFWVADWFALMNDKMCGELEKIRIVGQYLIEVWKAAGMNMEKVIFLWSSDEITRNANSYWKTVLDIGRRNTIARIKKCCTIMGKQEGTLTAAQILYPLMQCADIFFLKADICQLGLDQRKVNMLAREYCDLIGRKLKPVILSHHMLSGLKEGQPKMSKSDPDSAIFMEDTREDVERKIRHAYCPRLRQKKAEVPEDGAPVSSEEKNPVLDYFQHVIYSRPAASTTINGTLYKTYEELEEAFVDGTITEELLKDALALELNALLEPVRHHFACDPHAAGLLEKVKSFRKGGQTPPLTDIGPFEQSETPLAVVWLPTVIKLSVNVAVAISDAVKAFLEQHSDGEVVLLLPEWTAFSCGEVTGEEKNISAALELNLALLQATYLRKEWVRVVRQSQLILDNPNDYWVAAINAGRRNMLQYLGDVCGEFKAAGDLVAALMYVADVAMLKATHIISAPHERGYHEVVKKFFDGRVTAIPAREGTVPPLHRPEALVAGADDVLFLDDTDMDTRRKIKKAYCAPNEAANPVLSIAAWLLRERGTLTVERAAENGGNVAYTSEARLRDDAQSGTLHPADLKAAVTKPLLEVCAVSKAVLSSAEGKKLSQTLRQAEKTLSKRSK
Nature of the assay: Trypanosoma cruzi tyrosyl tRNA synthetase (TcYRS) _High Tyrosine SOP. The class given is functional. As to conditions: 30 µM. Further details: scale not given: in the data most compounds retested in dose-response had high values.

Assay [9] addresses T5, Tyrosyl-tRNA synthetase, putative (Trypanosoma cruzi (strain CL Brener)). Nature of the assay: Trypanosoma cruzi tyrosyl tRNA synthetase (TcYRS) SOP. In kind it is functional. More on the design: scale not given: direction of the effect not stated beside the values. As to conditions: 30 µM.
Assay [10] concerns the target Chromo domain-containing protein 1 (Saccharomyces cerevisiae (strain ATCC 204508 / S288c) (Baker's yeast)) (UniProt P32657). In words: ScCHD-1 Enzyme Inhibition Assay. In kind it is functional. Further details: scale not given: in the data most compounds retested in dose-response had high values. As to conditions: 30 µM.

For some of these results: Potency and affinity values are given separately.

This passage reports PXC50 and Percent Effect results from ChEMBL document CHEMBL3988442, “University of Dundee, Small-Polar-MMV Screening Library” (2021).

Sequence of Chromo domain-containing protein 1 (Saccharomyces cerevisiae (strain ATCC 204508 / S288c) (Baker's yeast)) (P32657 whole entry, the tested form may be a part): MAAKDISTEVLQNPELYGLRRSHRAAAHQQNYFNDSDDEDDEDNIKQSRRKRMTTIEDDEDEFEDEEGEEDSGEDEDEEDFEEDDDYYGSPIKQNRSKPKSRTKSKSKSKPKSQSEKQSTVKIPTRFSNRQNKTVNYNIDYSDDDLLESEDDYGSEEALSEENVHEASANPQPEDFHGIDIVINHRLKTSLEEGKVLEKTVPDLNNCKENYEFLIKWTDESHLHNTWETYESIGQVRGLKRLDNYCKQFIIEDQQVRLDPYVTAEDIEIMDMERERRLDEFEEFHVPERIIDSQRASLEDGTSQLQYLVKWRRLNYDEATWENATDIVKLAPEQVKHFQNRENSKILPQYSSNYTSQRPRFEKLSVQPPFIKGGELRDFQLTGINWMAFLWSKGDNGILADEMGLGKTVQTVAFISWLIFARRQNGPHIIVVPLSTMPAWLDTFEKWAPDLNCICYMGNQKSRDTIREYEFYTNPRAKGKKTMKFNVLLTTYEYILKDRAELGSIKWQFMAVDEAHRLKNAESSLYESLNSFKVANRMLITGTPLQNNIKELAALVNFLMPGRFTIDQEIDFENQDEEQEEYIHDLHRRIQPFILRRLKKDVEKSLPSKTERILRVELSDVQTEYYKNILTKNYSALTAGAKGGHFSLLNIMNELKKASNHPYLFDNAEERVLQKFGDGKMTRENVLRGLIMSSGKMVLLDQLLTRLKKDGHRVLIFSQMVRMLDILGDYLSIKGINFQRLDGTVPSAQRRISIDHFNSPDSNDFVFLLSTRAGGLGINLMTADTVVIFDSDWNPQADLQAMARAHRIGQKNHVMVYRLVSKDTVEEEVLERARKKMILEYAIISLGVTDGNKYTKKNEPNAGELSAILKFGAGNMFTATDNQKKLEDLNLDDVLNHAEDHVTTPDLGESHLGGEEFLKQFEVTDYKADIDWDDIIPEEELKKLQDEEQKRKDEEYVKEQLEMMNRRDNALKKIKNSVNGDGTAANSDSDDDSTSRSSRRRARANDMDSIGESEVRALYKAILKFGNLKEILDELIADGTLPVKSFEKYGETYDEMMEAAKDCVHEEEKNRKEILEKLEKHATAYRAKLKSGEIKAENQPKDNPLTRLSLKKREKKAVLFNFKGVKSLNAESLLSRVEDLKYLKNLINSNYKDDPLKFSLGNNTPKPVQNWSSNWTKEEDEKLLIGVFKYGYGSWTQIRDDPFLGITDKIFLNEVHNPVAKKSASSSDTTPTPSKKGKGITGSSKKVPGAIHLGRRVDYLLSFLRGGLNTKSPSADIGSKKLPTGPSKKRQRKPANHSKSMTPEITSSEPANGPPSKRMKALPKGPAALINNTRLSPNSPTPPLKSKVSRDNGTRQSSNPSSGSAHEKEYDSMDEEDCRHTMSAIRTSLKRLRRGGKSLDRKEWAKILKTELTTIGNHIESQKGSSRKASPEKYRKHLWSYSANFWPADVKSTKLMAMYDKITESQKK
Sequence of Sialic acid-binding Ig-like lectin 9 (Homo sapiens) (Q9Y336 whole entry): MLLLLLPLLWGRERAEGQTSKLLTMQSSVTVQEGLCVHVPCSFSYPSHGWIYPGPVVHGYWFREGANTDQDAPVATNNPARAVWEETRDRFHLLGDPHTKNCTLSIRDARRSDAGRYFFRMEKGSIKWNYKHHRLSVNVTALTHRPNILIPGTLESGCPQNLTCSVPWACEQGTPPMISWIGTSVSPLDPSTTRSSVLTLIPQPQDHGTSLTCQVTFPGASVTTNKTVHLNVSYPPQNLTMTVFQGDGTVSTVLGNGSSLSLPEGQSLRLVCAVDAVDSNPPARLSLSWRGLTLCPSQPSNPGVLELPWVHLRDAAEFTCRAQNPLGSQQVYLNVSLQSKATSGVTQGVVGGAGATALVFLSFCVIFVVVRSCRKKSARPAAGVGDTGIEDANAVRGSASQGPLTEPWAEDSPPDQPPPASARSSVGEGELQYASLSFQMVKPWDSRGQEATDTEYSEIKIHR
Sequence of Protein translocase subunit SecA (Escherichia coli (strain K12)) (P10408 whole entry): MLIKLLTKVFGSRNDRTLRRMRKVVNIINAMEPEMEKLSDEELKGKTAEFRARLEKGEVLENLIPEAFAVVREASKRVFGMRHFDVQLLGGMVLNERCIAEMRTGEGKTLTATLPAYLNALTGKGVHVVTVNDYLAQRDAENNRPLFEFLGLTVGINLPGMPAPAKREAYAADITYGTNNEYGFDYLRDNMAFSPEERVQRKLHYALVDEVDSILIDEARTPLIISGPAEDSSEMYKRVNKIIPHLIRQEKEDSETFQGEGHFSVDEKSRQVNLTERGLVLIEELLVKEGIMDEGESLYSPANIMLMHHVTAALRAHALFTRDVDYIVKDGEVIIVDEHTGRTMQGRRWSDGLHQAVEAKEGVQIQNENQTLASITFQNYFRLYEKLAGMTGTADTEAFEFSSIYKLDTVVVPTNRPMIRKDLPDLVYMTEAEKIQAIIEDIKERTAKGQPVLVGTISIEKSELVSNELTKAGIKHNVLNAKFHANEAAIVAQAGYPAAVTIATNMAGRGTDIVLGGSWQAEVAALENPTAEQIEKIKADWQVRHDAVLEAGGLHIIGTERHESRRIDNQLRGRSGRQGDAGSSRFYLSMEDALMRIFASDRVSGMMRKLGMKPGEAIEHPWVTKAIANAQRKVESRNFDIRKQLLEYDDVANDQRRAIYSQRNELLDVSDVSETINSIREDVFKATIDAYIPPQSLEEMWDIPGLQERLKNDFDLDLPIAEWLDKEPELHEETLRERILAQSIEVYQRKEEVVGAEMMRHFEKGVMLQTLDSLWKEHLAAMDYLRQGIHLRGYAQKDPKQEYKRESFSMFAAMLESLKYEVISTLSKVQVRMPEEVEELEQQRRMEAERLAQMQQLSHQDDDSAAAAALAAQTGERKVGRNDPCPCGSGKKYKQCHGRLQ

As for `Cc1nc2cc(=O)[nH]n2c(C)c1CC(=O)Nc1ccc2ccccc2n1`, the PXC50 in assay [1] (BOTTOM 1.14070889, HILLSLOPE 1.278083227, MAX_EFFECT 56.52173913, TOP 100.0) is 4.1; in assay [1] (MAX_EFFECT 23.76395534) it was < 4; in assay [1] (MAX_EFFECT 26.29558541) it was < 4; in [1] (MAX_EFFECT 33.33333333), < 4; in assay [1] (MAX_EFFECT 45.21452145), < 4. Also, the Percent Effect was -3.58% in assay [2]; 5.26% in assay [3]; -24.7% in assay [4]; 6.53% in assay [5]; 0.564% in the assay on Trypanosoma cruzi; -6.51% in assay [6]. The Percent Effect in assay [7] is -1.34%; in the assay filed under Homo sapiens, -15.5%; in assay [8], 16.2%; in assay [9], 12.2%; in assay [10] it was -1.37%.
In the case of `c1ccc(C2CCN(c3cncc(-n4cccn4)n3)CC2)cc1`, the PXC50 in assay [1] (MAX_EFFECT 19.47743468) and in assay [1] (MAX_EFFECT 35.38732394) was < 4 each time. The Percent Effect was -1.56% in assay [2]; 8.11% in [3]; 3.62% in assay [4]; 3.88% in assay [5]; 1.17% in the assay on Trypanosoma cruzi; 5.42% in assay [6]. Further, the Percent Effect in assay [7] is 14.1%; in the assay filed under Homo sapiens, 10%; in [8] it was 9.9%; in assay [9] it was 18.3%; in assay [10], -4.19%.
`Cc1cc(C)n(-c2nc(NCCCO)c3c4c(sc3n2)CCCC4)n1`: the PXC50 worked out at 4.43 in assay [1] (BOTTOM 0.694327114, HILLSLOPE 1.749821258, MAX_EFFECT 87.74703557, TOP 100.0); 4.59 in [1] (BOTTOM 1.783825543, HILLSLOPE 1.533717892, MAX_EFFECT 94.44444444, TOP 106.8963367); 4.27 in [1] (BOTTOM 1.928318756, HILLSLOPE 2.074005498, MAX_EFFECT 78.73015873, TOP 100.0); 4.61 in assay [1] (BOTTOM 4.876612539, HILLSLOPE 1.662902224, MAX_EFFECT 88.59060403, TOP 97.50762335); 4.48 in [1] (BOTTOM 5.143035966, HILLSLOPE 1.849282201, MAX_EFFECT 96.18717504, TOP 100.0).
